High-throughput results as filed in PubChem BioAssay.
Sfp PPTase inh: blocks B. subtilis Sfp PPTase activity. Q9F4F7. Biochemical Sfp PPTase activity, qHTS. Potency, µM, for the others: largest response in the series, negative = inhibition, most hits filed as inhibitors. 310,000 compounds, 3.5% hits. AID 1490;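 further: the enzyme is Sfp with the accession as filed and its product quenches rhodamine fluorescence; 0% = enzyme reaction without inhibitor and -100% = no enzyme wells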
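Reaction rates are the 30-min fluorescence difference (ex 525, em 598 nm) in wells containing 15 nM Sfp, 5 uM rhodamine-CoA and 12.5 uM BHQ-2-YbbR at pH 7.6 with 10 mM MgCl2.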
HP1b chromo inh: blocks HP1-beta chromodomain binding to methylated histone tails | P83916 | 390,000 compounds, 0.56% hits | Potency, µM (top dose mostly 114 µM), inactives show top-dose activity change, negative = inhibition, actives largely listed as inhibitors | AID 540317 | AlphaScreen HP1-beta / biotin-H3K9me3 peptide binding; further: nearly all actives have a fitted effect of over 70% in size
Target sequence (P83916 whole entry, looked up): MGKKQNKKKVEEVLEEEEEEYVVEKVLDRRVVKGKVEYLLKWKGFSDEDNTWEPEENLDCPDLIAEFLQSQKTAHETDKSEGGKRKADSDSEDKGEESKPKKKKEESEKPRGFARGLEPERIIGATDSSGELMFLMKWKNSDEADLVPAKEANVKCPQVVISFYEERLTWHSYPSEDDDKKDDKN
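AlphaScreen: HP1-beta (50 nM) preformed 30 min with biotin-H3(1-18)K9me3 peptide (50 nM) in PBS pH 7.4, 0.01% Tween-20. Compound added for 30 min at RT, then streptavidin donor/nickel chelate acceptor beads (10 ug/mL) for 30 min.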
JMJD2A Tudor: blocks the human JMJD2A Tudor domain | AlphaScreen JMJD2A-Tudor / H3K4me3 peptide binding | Potency, µM (highest dose often 114 µM), for inactives: top-dose activity change, negative = inhibition, usual class: inhibitors | O75164 | AID 504339 | 390,000 compounds, 4.4% hits; further: on the % scale 0 is the no-effect control and ±100 the full control effect; nearly all actives have a fitted effect of over 50% in size
G9a block: inhibitors of human histone lysine methyltransferase G9a. G9a H3K9 monomethylation, AlphaScreen, 2 h. Q96KQ7. Potency, µM (highest dose often 102 µM), inactives show at the highest dose activity, negative = inhibition, usual class: inhibitors. 350,000 compounds, 8.8% hits; further: on the % scale 0 is the no-effect control and ±100 the full control effect; nearly all actives have a fitted effect of over 75% in size
Target sequence (Q96KQ7 913-1193 limits assumed): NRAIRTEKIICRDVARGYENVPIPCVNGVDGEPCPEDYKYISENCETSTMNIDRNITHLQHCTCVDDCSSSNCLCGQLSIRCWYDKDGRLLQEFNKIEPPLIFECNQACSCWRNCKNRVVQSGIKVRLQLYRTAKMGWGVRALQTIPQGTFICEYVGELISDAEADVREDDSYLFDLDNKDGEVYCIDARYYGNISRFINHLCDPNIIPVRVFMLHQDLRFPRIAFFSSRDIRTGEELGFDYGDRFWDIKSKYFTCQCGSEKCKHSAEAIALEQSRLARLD
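Readings reflect AlphaScreen signal from monomethyl-H3K9 antibody detection. HMT at 20 nM; substrate b-H3K9 500 nM; cofactor SAM 20 uM; 2 h RT reaction; compounds tested as titrations in qHTS with 15 min preincubation.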
BAZ2B block: blocks human BAZ2B. Potency, µM (series often up to 114 µM), for inactives: at the top dose activity change, negative = inhibition, actives largely listed as inhibitors. AlphaScreen BAZ2B-H3K14Ac peptide displacement. Q9UIF8. 360,000 compounds, 4.4% hits; further: on the % scale 0 is the no-effect control and ±100 the full control effect; nearly all actives have a fitted effect of over 60% in size
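Complex of BAZ2B and biotin-H3K14Ac (50 nM apiece) forms over 30 min at RT, then faces library compounds up to 110 uM for another 30 min; AlphaScreen beads added, 20 min dark incubation, luminescence read.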
L3MBTL1 block: inhibitors of human L3MBTL1; Potency, µM (doses to about 57.1 µM), without a hit: at the highest dose activity, negative = inhibition, hits mostly inhibitors; 230,000 compounds, 0.66% hits; Q9Y468; AlphaScreen L3MBTL1–H3K9me1 peptide binding; further: on the % scale 0 is the no-effect control and ±100 the full control effect; nearly all actives have a fitted effect of over 60% in size
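Read-out is AlphaScreen signal from streptavidin donor and nickel chelate acceptor beads (10 ug/mL final each) bridging L3MBTL1 (50 nM) and biotinylated K9-monomethylated H3(1-15) peptide (75 nM), after 30 min compound exposure at room temperature.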
Active calls of the source: *; ? = inconclusive; · = no result shown; [ ] = dose if it differs, or a comment. In the library only some 12% were active in any assay of this set; here they are far more common. The call rests on the fitted dose curve; in most records, active means well fitted curve in the direction sought with a large enough effect; inconclusive means small, poorly fitted or top-dose-only effect, or another doubt; inactive means no such curve, though single readings can be large; an effect the other way counts as inactive or inconclusive. Potency means the concentration at half of the fitted maximal effect.

SMILES | Sfp PPTase inh | HP1b chromo inh | JMJD2A Tudor | G9a block | BAZ2B block | L3MBTL1 block
O=P(O)(O)OC[C@H]1O[C@](O)(COP(=O)(O)O)[C@@H](O)[C@@H]1O | 29% | · | · | 2%[12.7 µM] | · | ·
O=S(=O)(O)c1cc(O)c2c(N=Nc3ccc(Nc4ccccc4)c4c(S(=O)(=O)O)cccc34)cc(S(=O)(=O)O)cc2c1 | -7% | · | · | ? | · | ·
COc1ccc(-c2coc3c(O)c(OC)ccc3c2=O)cc1 | -9% | · | · | · | · | ·
O=C(NC1CCCC1)c1ccc(CSc2nc3cccnc3n2Cc2ccccc2F)cc1 | · | 23% | -20% | ? | -7% | ·
Cn1nnnc1SCCNC(=O)C1CCC(=O)N(Cc2ccccc2F)C1 (stereo not drawn) | 19% | 28% | 9% | -8% | -32% | ·
Cn1c(O)c(N=NC(=O)CNC(=O)c2ccccc2)c2ccccc21 | 9% | 13% | -11% | -6% | -21% | ·
Cc1nnc(NC(=O)c2cccc(S(=O)(=O)N3CC(c4ccccc4)CC3=O)c2)s1 (stereo not drawn) | 20% | 44% | -8% | 50µM* | 6% | ·
S=c1[nH]nc(CNc2cccc(Cl)c2)o1 | 1% | 21% | -26% | 18µM* | -22% | -8%
CCCN1C(=O)c2[nH]nc(-c3ccccc3O)c2C1c1cccc(OCc2ccccc2)c1 (stereo not drawn) | · | 13% | -35% | 3%[59 µM] | -32% | ·
CCOC(=O)Cn1c(=O)oc2cc(S(=O)(=O)N3CCN(c4cc(C)ccc4C)CC3)ccc21 | · | 6% | -18% | -5%[59 µM] | -18% | ·
CN(C)S(=O)(=O)c1cc(NC(=O)CN2CCN(c3ccc(O)cc3)CC2)ccc1Cl | -99% | 5% | -14% | 4µM* | ? | -8%
CCCc1cc(C(=O)Nc2sc(C)c(CC)c2C#N)no1 | 56µM* | 4% | 6% | 14%[59 µM] | 2% | 12%
Cc1cccc(-c2nc(C)c(CCNC(=O)C(=O)Nc3ccccc3C#N)s2)c1 | · | 23%[57 µM] | -29% | 12%[59 µM] | 1% | ·
COCCNCCOc1ccc(C)cc1[N+](=O)[O-] | -4% | ? | 25µM* | -41% | ? | ·
CCOC(=O)C1C(c2cc(OC)c(O)c(OC)c2)NC(=S)NC1(O)C(F)(F)F (stereo not drawn) | -8% | 40% | -1% | -16%[59 µM] | -6% | 2%
CN(C)c1cccc2c(S(=O)(=O)Nc3ccccn3)cccc12 | 3% | 28% | 3% | 7%[12.7 µM] | 11% | -8%
CSc1ccccc1NC(=O)CN(C)Cc1c(O)ccc2ccccc12 | -6% | -12% | 56µM* | 2.2µM* | ? | ·
COc1ccc(-c2cn3c(C)c(C(=O)Nc4cccc(C)n4)sc3n2)cc1 | 40µM* | 4% | -21% | 10µM* | -9% | 8%
Oc1ccc(-c2n[nH]c(=S)n2-c2ccc3c(c2)OCCO3)c(O)c1 | ? | 7% | 10µM* | 1.8µM* | -29% | -10%
Cc1sc(Cc2nc(O)cs2)nc1-c1ccccc1 | 32µM* | 7% | 8%[11.4 µM] | ? | -14% | -2%
Cc1cc(O)c(C(C)C)cc1N=Cc1ccccc1O | 14µM* | -17%[57 µM] | ? | 5.6µM* | ? | -29%
Cc1[nH]n(C(N)=S)c(=O)c1C(c1ccccc1)C(C#N)C#N (stereo not drawn) | -16% | 33% | 9% | ? | 12% | 32%
COc1ccc(C2=CC(c3cc(OC)c(OC)c(OC)c3)NC(=S)N2)cc1 (stereo not drawn) | 14% | -16% | -19%[11.4 µM] | 6.3µM* | -28% | ·
CCCCn1nnnc1SCC(=O)Nc1ccc(F)cc1 | 7% | 56% | -1% | 1% | 5% | -7%
CCCN1CCN(S(=O)(=O)c2ccc(-n3cnnn3)cc2)CC1 | 1% | 23% | 3% | 50µM* | -19% | ·
SMILES | Sfp PPTase inh | HP1b chromo inh | JMJD2A Tudor | G9a block | BAZ2B block | L3MBTL1 block
CCN(CC)c1cccc(OCC(=O)N2c3ccccc3CC2C)c1 (stereo not drawn) | · | -15% | ? | 10µM* | ? | -18%
Cc1ccc2cc3cc(C(=O)N4CCN(c5ccccc5)CC4)oc3nc2c1 | · | 11%[57 µM] | -8% | -1%[59 µM] | 5% | ·
COc1ccc(C2C=C(C)Nc3nc(SC)nn32)cc1 (stereo not drawn) | -1% | 38% | -18% | 56µM* | 0% | 6%
COc1ccc2cc(C3CC(c4ccco4)=NN3S(C)(=O)=O)c(Cl)nc2c1 (stereo not drawn) | 50µM* | ? | -22% | · | ? | -11%
COC(=O)[C@@]1(Cc2ccccc2)[C@H]2c3cc(C(=O)N4CCCC4)n(CCSCCO)c3C[C@H]2CN1C(=O)c1ccccc1 | -8% | · | · | 25µM* | ? | -10%
NS(=O)(=O)c1ccc(NC(=S)NCc2ccco2)cc1 | 20µM* | ? | -29% | 3.2µM* | ? | -4%
CCCN(Cc1ccc(N(C)C)cc1)CC1CC1 | 89µM* | 6% | ? | ? | ? | ·
Cc1oc(-c2ccccc2F)nc1CS(=O)(=O)CC(=O)N1CCOCC1 | 17% | 33% | -9% | -1%[59 µM] | 12% | 5%
O=C(/C=C/c1ccc(Br)o1)Nc1nccs1 | ? | ? | 32µM* | 45µM* | -15% | ?
COc1ccc(-c2n[nH]c(=S)n2-c2ccc(C)cc2C)cc1 | -4% | 29% | ? | 14%[0.501 µM] | -28% | 1%[2.29 µM]
CCOC(=O)c1ccc2[nH]c3c(c2c1)CCCC3 | 1% | ? | -54% | 35µM* | 32µM* | -28%
Cn1c(=O)c2c(-c3ccc(Cl)cc3)ccnc2n(C)c1=O | · | 29% | -18% | 14%[59 µM] | -10% | ·
COc1ccc(Nc2oc(-c3ccco3)nc2S(=O)(=O)c2ccc(F)cc2)cc1 | -2% | -6% | ? | 45µM* | ? | -7%
O=C(CCCn1c(=O)c2cccn2c2ccccc21)Nc1cc(C(F)(F)F)ccc1Cl | · | -2% | -11% | -2%[59 µM] | -1% | ·
C=CC(=O)O | 16% | · | · | ? | · | ·
CCN1CCN(c2ccc(NC(=O)c3ccc4c(c3)OCCO4)cc2C)CC1 | · | 1% | -16% | 7.9µM* | ? | -5%
CCN(CC)CCC(c1ccc(N(C)C)cc1)c1c(O)cc(OC)cc1OC (stereo not drawn) | -7% | ? | 40µM* | ? | 50µM* | ·
C=CCN1c2ccccc2[C@]23C[C@@H](C(=O)OC)N(S(=O)(=O)c4ccc(Br)cc4)C2=NC(C(=O)OC)=C(C(=O)OC)[C@H]13 | -1% | · | · | · | · | ·
O=C(c1ccccc1Cl)N1c2ncnn2C2(CCCCC2)[C@@H]2CCCC[C@@H]21 | · | 19% | -11% | -19%[59 µM] | -36% | ·
O=C(O)c1ccc2c(=O)n(-c3ccc(F)c(Cl)c3)c(=S)[nH]c2c1 | 10% | 7% | -7% | ? | -2% | 10%
CC(=O)C1=C(C)NC(SCc2cccc([N+](=O)[O-])c2)=C(C#N)C1c1ccco1 (stereo not drawn) | -55% | -13% | ? | · | 40µM* | -24%
